The text below walks through data of PubChem BioAssay (Tox21).

Molecules are shown by their SMILES. Results filed as inconclusive are left out. Where a call stands in place of a potency, no number is given. A structure can be active in one record and inactive in another. Calls of active or inactive are those of the source. The call rests on the fitted dose curve.
Potency means the concentration at half of the fitted maximal effect.

A short description of the experiment: Nuclear factor erythroid 2-related factor 2/antioxidant responsive element (Nrf2/ARE) small molecule agonists: luciferase reporter gene qHTS assay in human keratinocytes (AID 1919969). Further: nearly all actives have a fitted effect of over 35% in size. Particulars: KeratinoSens HaCaT ARE-luciferase, luminescence, 24 h; series mostly up to 92.4 µM. The text has this:
National Center for Advancing Translational Sciences [NCATS]
Division of Preclinical Innovation [DPI]
U.S. Environmental Protection Agency [EPA]
National Institutes of Environmental Health Sciences [NIEHS]
National Toxicology Program [NTP]
U.S. Food and Drug Administration [FDA]
Oxidative stress has been implicated in the pathogenesis of a variety of diseases ranging from cancer to neurodegeneration. The antioxidant response element (ARE) signaling pathway plays an important role in the amelioration of oxidative stress. The KeratinoSens (Givaudan, Switzerland) is an in vitro test method which quantifies luciferase induction as a measure of activation of Keap1-Nrf2-antioxidationt/electrophile response element (ARE) dependant pathway in HaCaT human keratinocytes stably transfected with a selectable plasmid. The KeratinoSens assay is a cell-based assay with a reporter cell line to detect potential skin sensitizers by their ability to induce the Nrf2/ARE-response. The activation of the report gene under culture conditions can be detected by ONE-Glo Luciferase Assay System (Promega, Madison, WI). This cell line has been used to screen the Tox21 10K compound library to identify agonists that induce oxidative stress. The cytotoxicity of the Tox21 compound library against the KS-ARE cell line was tested in parallel by measuring the cell viability using CellTiter- Fluor assay system (Promega, Madison, WI) in the same wells.
HaCaT derived cell line KeratinoSens were dispensed at 1,500 cells/5uL/well in 1536-well white wall/solid bottom plates using a Multidrop Combi (ThermoFisher Scientific, Waltham, MA) dispenser. After the assay plates were incubated at 37 C/5% CO2 for 5 h, 23 nL of compounds dissolved in DMSO, positive controls or DMSO only was transferred to the assay plate by a pintool workstation (Kalypsys, San Diego, CA). The plates were incubated at 37 C/5% CO2 for 23 h, followed by addition of 1uL/well of CellTiter-Fluor reagent into the assay plates using a Flying Reagent Dispenser (Aurora Discovery, San Diego, CA) for cell viability readout that measures cytotoxicity. After 1 h incubation at 37 C/5% CO2 the fluorescence intensity was measured using a ViewLux (PerkinElmer, Shelton, CT) plate reader. Then 4uL/well of One-Glo were added using a Flying Reagent Dispenser. After the plates were incubated at room temperature for 30 min, the luminescence intensity in the assay plates was measured using ViewLux plate reader.
Background: In a reporter assay the amount or activity of a reporter protein is the signal.
Consider `O=C1NC2NC(=O)NC2N1` (stereo not given), for which the Potency entry was “inactive”. On the same count and under the same terms, to `CC1C(C)(C)C2=C(C(=O)CCC2)C1(C)C` (stereo not given) belongs “inactive”. Turning to `O=C(O)CN(CCCN(CC(=O)O)CC(=O)O)CC(=O)O`, the activity, positive = activation is -12.6% [at 19 µM] (inactive).

As to `CCOC(=O)c1cc(=O)c2c(OCC(COc3cccc4oc(C(=O)OCC)cc(=O)c34)OC(=O)[C@@H](N)CCCCN)cccc2o1`, the Potency result was “inactive”. The same measure, in the same setting: to `CC(=O)C(C)O` (stereo not given) belongs “inactive”; to `O=S(=O)(O)CCS`, “inactive”. On to `Fc1ccccc1-c1ccccc1`, for which the Potency result is “inactive”. Still for that read-out and setting: in the case of `CC12CCC(C1)C(C)(C)C2O` (stereo not given) it was “inactive”. The same measure, in the same setting: in the case of `CCC(C)(Oc1ccc(C2(c3ccc(OC(C)(CC)C(=O)O)cc3)CCCCC2)cc1)C(=O)O` (stereo not given) it was “inactive”; in that of `COc1ccccc1C=O`, “inactive”; in that of `O=C(CCN1CCN(CCO)CC1)N1c2ccccc2Sc2ccc(C(F)(F)F)cc21`, “inactive”. Still for that read-out and setting: in the case of `O=C(O)C(=O)Nc1cccc(-c2nn[nH]n2)c1` it was “inactive”; in that of `OCCN1CCNCC1`, “inactive”. On to `NCCCN1CCN(CCCN)CC1`, for which the Potency entry was “inactive”.

`C[Si](C)(C)O[Si](C)(C)O[Si](C)(C)C`: the Potency entry was “inactive”. Still for that read-out and setting: to `CC(C)(CCl)c1ccccc1` belongs “inactive”; to `CC1COc2ccccc2N1` (stereo not given), 54.5 µM (active); to `CCCCC(CC)COC(=O)CCCCCCCC(=O)OCC(CC)CCCC` (stereo not given), 15.4 µM (active) and inactive.

Regarding `COc1cc(C)c(Cc2cnc(N)nc2N)cc1OC`, the Potency result was “inactive”. On the same count and under the same terms, in the case of `C=CC(C)(CCC=C(C)C)OC(=O)CC` (stereo not given) it was “inactive”. On the same count and under the same terms, to `Cc1ccc(C)o1` belongs “inactive”; to `Cl/C(=C\n1cncn1)c1ccc(Cl)cc1Cl`, “inactive”. Same read-out and setting: in the case of `[Cl][In]([Cl])[Cl]` it was 3.44 µM (active). For `C=CC(=O)OCCOC1C2CCC1C1CC=CC12` (stereo not given), the activity, positive = activation is -2.46% [at 19 µM] (inactive). The same measure, in the same setting: to `CN(C)c1ccc(/C=C/c2ccc([N+](=O)[O-])cc2)cc1` belongs 12.5% [at 8.39 µM] (inactive). Turning to `N#Cc1ccc(C2CCCc3cncn32)cc1` (stereo not given), the Potency entry was “inactive”. For the compound `CCC(=O)OC`, the Potency entry is “inactive”. Same read-out and setting: in the case of `COc1cc(C(=O)NCc2ccc(OCCN(C)C)cc2)cc(OC)c1OC` it was “inactive”.

In the case of `COc1ccc2cc1Oc1cc3c(cc1OC)CC[N+](C)(C)[C@H]3Cc1ccc(cc1)Oc1c(OC)c(OC)cc3c1[C@@H](C2)[N+](C)(C)CC3`, the Potency entry was “inactive”. On the same count and under the same terms, to `Nc1nc(=O)n([C@@H]2O[C@H](CO)[C@@H](O)[C@@H]2F)cc1I` belongs “inactive”; to `c1ccc(CNc2ncnc3c2ncn3C2CCCCO2)cc1` (stereo not given), 1.72 µM (active). In the case of `CC(=O)N[C@@H](CC(C)C)C(=O)O`, the Potency entry is “inactive”. As for `C=CC(=O)OCCOC(=O)C=C`, the Potency is 68.6 µM (active). The same measure, in the same setting: to `CC(C)(C)OC=O` belongs “inactive”; to `CCC(=O)Nc1cccc(N)c1`, “inactive”; to `CC(C)c1ccccc1O`, “inactive”. The same measure, in the same setting: in the case of `CCCCc1ccc(Cl)cc1` it was “inactive”; in that of `CC(C)=CCCC(C)O` (stereo not given), “inactive”. The same measure, in the same setting: in the case of `COc1ccc(C(=O)NCc2ccc(OCCN(C)C)cc2)cc1OC` it was “inactive”. Take `O=[N+]([O-])c1cncn1CCN1CCOCC1`: the Potency entry is “inactive”.
